Reference: PubChem BioAssay (NCATS)
Where “and” joins values, the source holds several entries; their conditions need not be identical. Equal entries are not always repeated. Results filed as inconclusive are left out. A call without a number means that no potency is given here. Calls of active or inactive are those of the source. Unless noted, calls come from the whole dose curve; as a rule, active = well fitted curve in the direction sought with a large enough effect; inconclusive = small, poorly fitted or top-dose-only effect, or another doubt; inactive = no such curve, though single readings can be large; an effect the other way counts as inactive or inconclusive.

Columns and labels:
[1] = target: alpha-glucosidase (Oryza sativa, rice) (UniProt Q653V4); experiment: Counterscreen for Glucocerebrosidase Inhibitors: qHTS Assay for Rice alpha-Glucosidase at pH 5.0 (AID 997)
Procedure, shortened: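 Rice alpha-glucosidase (4 nM final) with 400 uM 4-methylumbelliferyl-alpha-D-glucopyranoside in citrate buffer pH 5.0, 20 min at room temperature, stopped at pH 10; fluorescence 365/440 nm, compounds 0.7 nM–77 uM, AC50 from Hill fits.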

[2] = Validation of Assay for Modulators of Lamin A Splicing (AID 1459; active = well fitted curve in the direction sought with a large enough effect in the signal ratio; the % refers to the signal ratio;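 note: cells exposed to compound for two days before reading; ratio rise marks activators and ratio drop marks inhibitors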)
Procedure, shortened: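 Splicing correction read as GFP (500-530 nm) over DsRed2 (575-640 nm) object intensity after 48 h compound exposure of reporter HeLa S3 clones (600 cells/well, 2% FBS medium); ancitabine and cycloheximide titrations, 0.5% DMSO as vehicle.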

[3] = qHTS Assay for Lipid Storage Modulators (AID 1519; calls by dose curve); details: Drosophila S3 cells, BODIPY lipid droplet/cell ratio, laser cytometry, cells loaded with oleic acid
Procedure, shortened: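 Cells seeded at 5,000 per well were treated with compounds over a concentration series and loaded with oleic acid (400 uM, as added). Lipid droplet fluorescence (488 nm excitation, 500-530 nm channel) was read by laser-scanning cytometry and normalized to 20 uM Triacsin C.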

[4] = target: DNA repair nuclease/redox regulator APEX1 (Homo sapiens) (UniProt P27695); experiment: qHTS Validation Assay for Inhibitors of the Human Apurinic/apyrimidinic Endonuclease 1 (APE1) (AID 1705; note: potency is the fitted concentration of half-maximal effect;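 for activity change, negative = inhibition: TAMRA fluorescence gain over two minutes as APE1 cuts a quenched THF abasic duplex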)
Chain of DNA repair nuclease/redox regulator APEX1 (Homo sapiens) (P27695 whole entry, looked up): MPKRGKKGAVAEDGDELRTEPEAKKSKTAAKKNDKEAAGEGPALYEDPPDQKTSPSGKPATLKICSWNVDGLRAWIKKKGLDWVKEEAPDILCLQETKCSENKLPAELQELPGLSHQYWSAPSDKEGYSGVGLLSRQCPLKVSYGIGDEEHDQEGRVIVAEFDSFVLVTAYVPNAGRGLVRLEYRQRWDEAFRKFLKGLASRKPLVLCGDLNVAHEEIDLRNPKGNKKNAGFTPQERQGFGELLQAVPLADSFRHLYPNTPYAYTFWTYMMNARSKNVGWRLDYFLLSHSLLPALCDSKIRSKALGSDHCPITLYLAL
Procedure, shortened: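 Activity read as rising fluorescence (598 nm emission, 525 nm excitation) from incision of a TAMRA/BHQ-2 duplex carrying a THF abasic site (50 nM). Compound and enzyme sat 15 min at RT before substrate start; signal change between first and third 60-s reads.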

[5] = Counterscreen for APE1 Inhibitors: Fluorescent Dye Displacement Validation Assay (AID 1707)
Procedure, shortened: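 Thiazole Orange displacement from dsDNA: 250 nM ThO with 50 nM TAMRA-labelled abasic-site (tetrahydrofuran) duplex in 50 mM Tris-HCl pH7.5, 50mM NaCl, 2 mM MgCl2, 0.01% Tween-20. Loss of endpoint fluorescence (ex 480 nm, em 540 nm) flags DNA binders.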

[6] = target: Endonuclease 4 (Escherichia coli (strain K12)) (UniProt P0A6C1); experiment: Counterscreen for APE1 Inhibitors: qHTS Validation Assay for Inhibitors of Endonuclease IV (AID 1708)
Procedure, shortened: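 Concentration-response counterscreen run identically to the APE1 assay: 15 min room-temperature preincubation of 2 nM enzyme with compound, reaction started with 50 nM quenched abasic DNA, progress taken from kinetic fluorescence.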

[7] = qHTS for differential inhibitors of proliferation of Plasmodium falciparum line 7G8 (AID 1815);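 note: parasite growth measured after three days of incubation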; note: potency is the fitted concentration of half-maximal effect
[8] = qHTS for differential inhibitors of proliferation of Plasmodium falciparum line GB4 (AID 1816); details: Potency: Plasmodium falciparum GB4 proliferation inhibition;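 note: parasite growth measured after 72 h incubation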; note: potency is the fitted concentration of half-maximal effect
[9] = qHTS for differential inhibitors of proliferation of Plasmodium falciparum line 3D7 (AID 1876); note: potency is the fitted concentration of half-maximal effect
[10] = measured here: cell count channel max response
[11] = measured here: lipid channel max response

With O=c1[nH]ccc2c(O)cccc12 the outcome [1] was “inactive”, the outcome [2] was “inactive” and the activity change, negative = inhibition ([3]; at 57.5 µM (top of the series)) was 1.52% (inactive). For the same molecule, the max response [3, 10] was -28%, the max response [3, 11] was -29.5% and the Potency [4] was “inactive”. For the same molecule, the Potency [5] was “inactive”, the Potency [6] was “inactive” and the Potency [7] was “inactive”. The Potency [8] was “inactive” and the Potency [9] was “inactive”.

For NC1C=CC=C(C(=O)O)C1 (stereo unspecified), the outcome [2] was “inactive”, the activity change, negative = inhibition ([3]; at 57.5 µM (top of the series)) was 2.8% (inactive) and the max response [3, 10] was 4.79%. The max response [3, 11] was -17.7%, the Potency [4] was “inactive” and the Potency [5] was “inactive”. For the same molecule, the Potency [6] was “inactive”, the Potency [7] was “inactive” and the Potency [8] was “inactive”. The Potency [9] was “inactive”.

With C=C(C)C1CC=C(C(=O)O)CC1 (stereo unspecified) the outcome [2] was “inactive”, the activity change, negative = inhibition ([3]; at 57.5 µM (top of the series)) was 0.974% (inactive) and 1.72% (inactive) and the max response [3, 10] was 16.2% and 48.1%. The max response [3, 11] was 18.4% and 48.7%, the Potency [4] was “inactive” and the Potency [5] was “inactive”. For the same molecule, the Potency [6] was “inactive”, the Potency [7] was “inactive” and the Potency [8] was “inactive”. For the same molecule, the Potency [9] was “inactive”.

With NC(C(=O)N[C@@H]1C(=O)N2C(C(=O)O)=C(Cl)CS[C@H]12)c1ccccc1 (stereo partly specified) the outcome [2] was “inactive”, the activity change, negative = inhibition ([3]; at 57.5 µM (top of the series)) was -2.36% (inactive) and the max response [3, 10] was -29.4%. The max response [3, 11] was -32.3%, the Potency [4] was “inactive” and the Potency [5] was “inactive”. The Potency [6] was “inactive”, the Potency [7] was “inactive” and the Potency [8] was “inactive”. For the same molecule, the Potency [9] was “inactive”.

For COc1ccccc1N1CCN(CCCCNC(=O)c2ccc3ccccc3c2)CC1, the outcome [1] was “inactive”, the outcome [2] was “inactive” and the activity change, negative = inhibition ([3]; at 25.7 µM (top of the series)) was 0.195% (inactive). The max response [3, 10] was 1.63%, the max response [3, 11] was 1.88% and the Potency [4] was “inactive”. The Potency [5] was “inactive”, the Potency [6] was “inactive” and the Potency [7] was 7.08 µM (active). For the same molecule, the Potency [8] was 10 µM (active) and the Potency [9] was 2 µM (active).

For O=C(O)[C@H]1NCCC[C@H]1C(=O)O, the outcome [2] was “inactive”, the activity change, negative = inhibition ([3]; at 57.5 µM (top of the series)) was -1.57% (inactive) and the max response [3, 10] was -48.8%. The max response [3, 11] was -48.9%, the Potency [4] was “inactive” and the Potency [5] was “inactive”. The Potency [6] was “inactive”, the Potency [7] was “inactive” and the Potency [8] was “inactive”. For the same molecule, the Potency [9] was “inactive”.

For N[C@H](C(=O)O)[C@H](O)C(=O)O, the outcome [1] was “inactive”, the outcome [2] was “inactive” and the activity change, negative = inhibition ([3]; at 57.5 µM (top of the series)) was 1.02% (inactive). For the same molecule, the max response [3, 10] was -11.9%, the max response [3, 11] was -6.36% and the Potency [4] was “inactive”. The Potency [5] was “inactive”, the Potency [6] was “inactive” and the Potency [7] was “inactive”. The Potency [8] was “inactive” and the Potency [9] was “inactive”.

In the case of O=C(O)c1cccnc1C(=O)O, the outcome [2] is reported as “inactive”, the activity change, negative = inhibition ([3]; at 57.5 µM (top of the series)) is reported as 1.68% (inactive) and the max response [3, 10] is reported as 9.96%. For the same molecule, the max response [3, 11] was 12.5%, the Potency [4] was “inactive” and the Potency [5] was “inactive”. The Potency [6] was “inactive”, the Potency [7] was “inactive” and the Potency [8] was “inactive”. For the same molecule, the Potency [9] was “inactive”.

With C=CCN1CCc2cc(O)c(O)cc2C(c2ccccc2)C1 (stereo unspecified) the outcome [2] was “inactive”, the activity change, negative = inhibition ([3]; at 57.5 µM (top of the series)) was 0.997% (inactive) and the max response [3, 10] was -6.45%. For the same molecule, the max response [3, 11] was -5.19%, the Potency [4] was “inactive” and the Potency [5] was “inactive”. For the same molecule, the Potency [6] was “inactive”, the Potency [7] was 11.2 µM (active) and the Potency [8] was 12.6 µM (active).

For O=C(O)c1ccccc1Nc1ccccc1, the outcome [1] was “inactive”, the outcome [2] was “inactive” and the activity change, negative = inhibition ([3]; at 57.5 µM (top of the series)) was 7.05% (inactive) and 0.0171% (inactive). The max response [3, 10] was 2.57% and -16.2%, the max response [3, 11] was 11.5% and -17.1% and the Potency [4] was “inactive”. The Potency [5] was “inactive”, the Potency [6] was “inactive” and the Potency [7] was “inactive”. For the same molecule, the Potency [8] was “inactive” and the Potency [9] was “inactive”.

In the case of C#CCn1c(=O)c2c(ncn2C)n(C)c1=O, the outcome [1] is reported as “inactive”, the outcome [2] is reported as “inactive” and the activity change, negative = inhibition ([3]; at 57.5 µM (top of the series)) is reported as 2.4% (inactive). The max response [3, 10] was -11.8%, the max response [3, 11] was -10.7% and the Potency [4] was “inactive”. For the same molecule, the Potency [5] was “inactive”, the Potency [6] was “inactive” and the Potency [7] was “inactive”. For the same molecule, the Potency [8] was “inactive” and the Potency [9] was “inactive”.

In the case of CN[C@H](CC(=O)O)C(=O)O, the outcome [1] is reported as “inactive”, the outcome [2] is reported as “inactive” and the activity change, negative = inhibition ([3]; at 57.5 µM (top of the series)) is reported as 3.39% (inactive). The max response [3, 10] was 12.1%, the max response [3, 11] was 14.4% and the Potency [4] was “inactive”. The Potency [5] was “inactive”, the Potency [6] was “inactive” and the Potency [7] was “inactive”. The Potency [8] was “inactive” and the Potency [9] was “inactive”.

For CC(=O)O[C@H]1CC2(C)[C@@H](C[C@@H](O)[C@H]3[C@@]4(C)CC[C@@H](O)[C@@H](C)[C@@H]4CC[C@@]32C)C1=C(CCC=C(C)C)C(=O)O (stereo partly specified), the outcome [2] was “inactive”, the activity change, negative = inhibition ([3]; at 57.5 µM (top of the series)) was 0.469% (inactive) and the max response [3, 10] was -5.46%. The max response [3, 11] was -5.43%, the Potency [4] was 39.8 µM (active) and the Potency [5] was “inactive”. For the same molecule, the Potency [6] was “inactive” and the Potency [7] was 8.91 µM (active).

In the case of O=C(O)CCC(=O)N1CCCC1C(=O)O (stereo unspecified), the outcome [2] is reported as “inactive”, the activity change, negative = inhibition ([3]; at 57.5 µM (top of the series)) is reported as -1.81% (inactive) and the max response [3, 10] is reported as 29.3%. For the same molecule, the max response [3, 11] was 27.9%, the Potency [4] was “inactive” and the Potency [5] was “inactive”. For the same molecule, the Potency [6] was “inactive”, the Potency [7] was “inactive” and the Potency [8] was “inactive”. The Potency [9] was “inactive”.

In the case of NC1CONC1=O (stereo unspecified), the outcome [2] is reported as “inactive”, the activity change, negative = inhibition ([3]; at 57.5 µM (top of the series)) is reported as 9.95% (inactive) and 0.344% (inactive) and the max response [3, 10] is reported as 9.83% and -1.76%. The max response [3, 11] was 24% and -1.09%, the Potency [4] was “inactive” and the Potency [5] was “inactive”. For the same molecule, the Potency [6] was “inactive”, the Potency [7] was “inactive” and the Potency [8] was “inactive”. For the same molecule, the Potency [9] was “inactive”.

With Cn1c(=O)c2c(nc(/C=C/c3cccc(Cl)c3)n2C)n(C)c1=O the outcome [2] was “inactive”, the activity change, negative = inhibition ([3]; at 57.5 µM (top of the series)) was -4.15% (inactive) and the max response [3, 10] was -60.2%. The max response [3, 11] was -62%, the Potency [4] was “inactive” and the Potency [5] was “inactive”. The Potency [6] was “inactive” and the Potency [7] was 10 µM (active).

With Cc1cc2c(cc1Cl)N(C(=O)Nc1ccnc3ccccc13)CC2 the outcome [2] was “inactive”, the activity change, negative = inhibition ([3]; at 57.5 µM (top of the series)) was 3.56% (inactive) and the max response [3, 10] was 57.9%. For the same molecule, the max response [3, 11] was 64%, the Potency [4] was “inactive” and the Potency [5] was “inactive”. For the same molecule, the Potency [6] was “inactive”, the Potency [7] was “inactive” and the Potency [8] was “inactive”. For the same molecule, the Potency [9] was “inactive”.

With NCCCCN=C(N)N the outcome [1] was “inactive”, the outcome [2] was “inactive” and the activity change, negative = inhibition ([3]; at 57.5 µM (top of the series)) was 6.41% (inactive). For the same molecule, the max response [3, 10] was 4.55%, the max response [3, 11] was 23.5% and the Potency [4] was “inactive”. The Potency [5] was “inactive”, the Potency [6] was “inactive” and the Potency [7] was “inactive”. The Potency [8] was “inactive” and the Potency [9] was “inactive”.

For Oc1cc2c(cc1O)C(c1ccccc1)CNCC2 (stereo unspecified), the outcome [2] was “inactive”, the activity change, negative = inhibition ([3]; at 57.5 µM (top of the series)) was 4.39% (inactive) and 0.147% (inactive) and the max response [3, 10] was 1.14% and -18.7%. For the same molecule, the max response [3, 11] was 16.2% and -20.2%, the Potency [4] was “inactive” and the Potency [5] was “inactive”. The Potency [6] was “inactive”.

In the case of CC(C)Cn1c(=O)n(C)c(=O)c2[nH]cnc21, the outcome [1] is reported as “inactive”, the outcome [2] is reported as “inactive” and the activity change, negative = inhibition ([3]; at 57.5 µM (top of the series)) is reported as 2.93% (inactive). The max response [3, 10] was 8.14%, the max response [3, 11] was 8.87% and the Potency [4] was “inactive”. The Potency [5] was “inactive”, the Potency [6] was “inactive” and the Potency [7] was “inactive”. For the same molecule, the Potency [8] was “inactive” and the Potency [9] was “inactive”.

With O=c1onc2n1-c1cc(Br)ccc1OC2 the outcome [1] was “inactive”, the outcome [2] was “inactive” and the activity change, negative = inhibition ([3]; at 57.5 µM (top of the series)) was 3.14% (inactive). The max response [3, 10] was 64.2%, the max response [3, 11] was 68.1% and the Potency [4] was “inactive”. The Potency [5] was “inactive”, the Potency [6] was “inactive” and the Potency [7] was “inactive”. For the same molecule, the Potency [8] was “inactive” and the Potency [9] was “inactive”.
